Screening results (PubChem)
CYP2C19 inh – blocks human cytochrome P450 2C19 | AID 778 | CYP2C19 Supersomes, luciferin-H EGE luminescence, 30 min | 96,000 compounds, 21% hits | inhibition, % at 5 µM;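 active = CYP2C19 inhibition above a set limit at 5 µM in the primary screen, cut at about 50% in these data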;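 also: plate controls were negative control wells for no effect and 2.5 mM tranylcypromine positive control for full effect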
PostGolgi yeast – growth inhibition of a yeast mutant, post-Golgi transport screen | post-Golgi transport phenotypic cell assay | inhibition, % at 10 µM | 98,000 compounds, 0.9% hits;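 also: yeast cells grown in 1536-well plates; yeast grown about 18 h at 30C before absorbance read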
CYP2C9 inhib – blocks human cytochrome P450 2C9; CYP2C9 Supersomes, luciferin-H conversion, luminescence; inhibition, % at 5 µM; 96,000 compounds, 20% hits; AID 777;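 active = blocking of liver enzyme CYP2C9 beyond about 50% at 5 µM, limit read from the data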
Target sequence (P11712 whole entry, looked up): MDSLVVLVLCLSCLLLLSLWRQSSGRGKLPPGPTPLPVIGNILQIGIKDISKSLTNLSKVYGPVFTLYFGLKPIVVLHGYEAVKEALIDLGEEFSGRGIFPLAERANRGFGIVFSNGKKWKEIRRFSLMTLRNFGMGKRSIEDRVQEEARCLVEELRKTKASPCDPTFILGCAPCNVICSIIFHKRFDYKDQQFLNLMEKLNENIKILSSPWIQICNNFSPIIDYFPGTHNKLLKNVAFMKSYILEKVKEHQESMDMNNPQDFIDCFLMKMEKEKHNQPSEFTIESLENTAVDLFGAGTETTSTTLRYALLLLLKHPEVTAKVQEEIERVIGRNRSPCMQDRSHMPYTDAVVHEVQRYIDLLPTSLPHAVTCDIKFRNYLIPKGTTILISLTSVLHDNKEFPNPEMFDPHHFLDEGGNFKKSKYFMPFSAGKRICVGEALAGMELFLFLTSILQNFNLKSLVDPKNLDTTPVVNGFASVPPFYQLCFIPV
CYP2C9 activ – increases human cytochrome P450 2C9 activity | 96,000 compounds, 1.4% hits | P11712 | activation factor at 5 µM | recombinant CYP2C9, luciferin-H conversion, luminescence; stronger effect = higher value; factor 1 = untreated enzyme, 0 = blocked;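 active = activation factor of 2 or more for CYP2C9 at a 5 µM dose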;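 also: 0 = sulfaphenazole-blocked wells and 1 = vehicle-only wells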
CYP2C19 act – increases human CYP2C19 enzyme activity | P33261 | recombinant CYP2C19, luciferin-H EGE luminescence; stronger effect = higher value; 0 = fully inhibited enzyme, 1 = untreated enzyme | activation factor at 5 µM | 96,000 tested, under 10 active | AID 1025;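 active = activation factor of at least 2 at 5 µM in the primary screen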;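 also: 0 = wells with 2.5 mM tranylcypromine and 1 = vehicle-only wells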
PostGolgi ctrl – yeast control strain growth, post-Golgi counter-screen; AID 738; inhibition, % at 10 µM; 98,000 compounds, 5% hits; efflux-deficient yeast background strain, growth absorbance A615, 16 h
Numbers without * were called inactive; x = no result shown. A selection: hits, their analogues and other compounds. The true share with any hit is near 32%. Rule as the data show it, unless noted: active = inhibition above about 30%; inactive = the rest.

SMILES	CYP2C19 inh	PostGolgi yeast	CYP2C9 inhib	CYP2C9 activ	CYP2C19 act	PostGolgi ctrl
CCSc1nnc(NC(NC(=O)c2ccco2)(C(F)(F)F)C(F)(F)F)s1	7	-2	90*	0.1	0.9	10
O=C(NCCc1ccccc1)c1ncn[nH]1	6	7	-8	1.1	0.9	10
CCN(CC)CCN1C(=O)C(=O)/C(=C(/O)c2ccc(OC)cc2)C1c1ccco1 (stereo unspecified)	-8	15	-2	1	1.1	-3
FC(F)(F)c1cc(-c2cccs2)nc(-n2cc(Cl)cn2)n1	-6	-1	29	0.7	1.1	16
COc1ccc(-c2nc(CNS(=O)(=O)c3cc(OC)ccc3OC)cs2)cc1	70*	3	72*	0.3	0.3	16
O=C(Nc1ccc(Br)cc1)c1ccc(N2C(=O)C3CC=C(Cl)CC3C2=O)cc1 (stereo unspecified)	13	2	74*	0.3	0.9	-6
O=C(Nc1ccc(N2CCN(C(=O)c3ccco3)CC2)c(Cl)c1)c1cccs1	32	-7	48	0.5	0.7	28
CC1/C(=C\c2ccc(Cl)cc2)C(=O)C2CC1C2(C)C (stereo unspecified)	77*	27	65*	0.4	0.2	18
Cc1csc(SCCn2c(N3CCN(c4ccccc4)CC3)nc3c2c(=O)[nH]c(=O)n3C)n1	49	7	52*	0.5	0.5	7
COC(=O)c1c(NS(=O)(=O)c2cccs2)sc2c1CCCC2	-2	-11	-28	1.3	1	11
CC(=O)c1cccc(NC(=O)COc2ccccc2)c1	74*	5	57*	0.4	0.3	16
CCOc1ccc(C2=Nn3c(nnc3-c3ccc(OC)cc3)SC2)cc1	-1	2	11	0.9	1	19
Cn1c(NCc2ccco2)nc2c1c(=O)n(Cc1ccc(Br)cc1)c(=O)n2C	6	-6	0	1	0.9	32*
CCOC(=O)c1sc(=S)n(Cc2ccccc2)c1N	28	7	79*	0.2	0.7	14
Cc1cccc(Cn2c(=O)c3c(nc4n3CCN4Cc3ccco3)n(C)c2=O)c1	x	3	x	x	x	8
Cc1ccsc1C1C=C(c2cccc(Br)c2)Nc2ncnn21 (stereo unspecified)	62*	12	62*	0.4	0.4	37*
COc1ccc(-c2c(NC(=O)C(C)C)n(C)c3ccccc3c2=O)cc1	47	-11	35	0.6	0.5	4
COc1ccc(-c2c(C#N)c(C)nc3c2C(=O)c2ccccc2-3)cc1	57*	-13	48	0.5	0.4	19
COc1cc(/C=C(/C#N)c2nc3ccccc3[nH]2)ccc1OCC(=O)Nc1ccccc1C(C)C	38	2	60*	0.4	0.6	17
CCc1nc(SCC(=O)Nc2sc(C)c(C)c2C(=O)OC)c2ccccc2n1	14	3	54*	0.5	0.9	5
Cc1ccc(Nc2nc(C(=O)NCc3ccco3)cs2)cc1	86*	16	91*	0.1	0.1	3
CCCc1[nH]c(=O)c(C#N)c2c1CCCC2	-1	4	14	0.9	1	0
Cc1cccc(C(=O)Nc2ccc(O)cc2)c1	x	-1	x	x	x	4
CC1(C(=O)N2CC3(CC(c4ccccc4)=NO3)C[C@H]2C(=O)NCC(N)=O)CC1 (stereo partly specified)	7	-1	-12	1.1	0.9	9
Cc1cc(C)nc(SCCS(=O)(=O)Cc2ccccc2)n1	83*	-2	-24	1.2	0.2	-1
SMILES	CYP2C19 inh	PostGolgi yeast	CYP2C9 inhib	CYP2C9 activ	CYP2C19 act	PostGolgi ctrl
CNc1nc(C)cc(C)c1S(=O)(=O)c1ccc(Cl)cc1	66*	5	-42	1.4	0.3	11
O=C(CSc1nnc(Cc2cccs2)n1Cc1ccco1)Nc1cc(Cl)cc(Cl)c1	25	-16	48	0.5	0.7	35*
N/C(=N\S(=O)(=O)c1ccc(Cl)s1)c1ccccc1	97*	21	43	0.6	0	1
O=C(CCCOc1ccccc1)Nc1nnc(C2CCCO2)s1 (stereo unspecified)	64*	-14	56*	0.4	0.4	14
Cn1c(=O)[nH]c(=O)c2c1nc(NCCCn1ccnc1)n2Cc1ccccc1	80*	-1	96*	0	0.2	7
O=C(Cn1c(-c2cscn2)nc2ccccc21)Nc1ccccc1F	45	-11	11	0.9	0.5	-5
CC(=O)NCc1cccc(CNC(C)=O)n1	1	-4	-8	1.1	1	12
Cc1nc2cc(NC(=O)Nc3nccs3)ccc2n1C	19	-8	-12	1.1	0.8	3
CC(C)(C)C1=C(C#N)C(c2cc3c(cc2Br)OCO3)C(C#N)=C(N)O1 (stereo unspecified)	21	x	25	0.8	0.8	x
Cc1nnc(SCc2cn3ccsc3n2)n(N)c1=O	-13	4	9	0.9	1.1	1
CCCCC(=O)Nc1nn(CC(C)C)c2nc3ccccc3cc12	30	-6	29	0.7	0.7	15
COc1ccccc1NC(=O)Nn1cnnc1	-20	-8	-12	1.1	1.2	-12
CCN(CC)CCNC(=O)c1ccc(CS(=O)(=O)c2ccc(Br)cc2)o1	x	0	x	x	x	6
O=S(=O)(O)c1nc2ccccc2n1CCOc1ccccc1	4	0	34	0.7	1	-3
O=C(CCC(=O)c1ccc[nH]1)c1ccc(Cl)cc1	30	-3	12	0.9	0.7	0
Cc1cc(=O)cc(C)n1-c1ccc2c(c1)nc(C)n2-c1ccccc1	-6	x	-12	1.1	1.1	x
CCCCC(=O)NN(C)c1nc(-c2ccccc2)nnc1C(F)(F)F	78*	-4	47	0.5	0.2	6
CCOc1ccc(-c2nc(C#N)c(N3CCN(CC)CC3)o2)cc1	9	2	-32	1.3	0.9	4
CCSc1nc(O)c(C2OC(=O)c3c2ccc(OC)c3OC)c(=O)n1CC (stereo unspecified)	15	-4	18	0.8	0.8	4
Cc1ccc(C(=O)C2=C(O)C(=O)N(CCCn3ccnc3)C2c2ccc(OC(C)C)cc2)o1 (stereo unspecified)	20	8	57*	0.4	0.8	20
COc1ccc(C(=O)OCCN2C(=O)c3ccccc3C2=O)cc1	93*	-5	72*	0.3	0.1	7
